Laboratory results reported in PubChem BioAssay (NCATS).
Values without a mark were called inactive. Records with an inconclusive call do not appear. The source made the active and inactive calls. Unless noted, calls come from the whole dose curve; as a rule, active = well fitted curve in either direction with a large enough effect (not every such curve was filed as active); inconclusive = small, poorly fitted or top-dose-only effect, or another doubt; inactive = flat fitted curve, though single readings scatter.

How the values were obtained:
[1] = molecular target: Lysosomal acid glucosylceramidase (Homo sapiens) (UniProt P04062); test: Glucocerebrosidase-p2 (AID 348; in the data active = potency below about 10 µM; note: potency is the fitted concentration of half-maximal effect); conditions: purified GBA, blue fluorogenic substrate, 40 min
In short: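 Normal human glucocerebrosidase (0.2 nM) with blue fluorogenic substrate (80 uM final) in citrate/phosphate pH 5.9 with 10mM sodium taurocholate, 0.01% tween-20; 40 min RT, NaOH/glycine stop; fluorescence Ex 365/Em 440; AC50 from a titration from 0.6 nM upwards.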

[2] = AP1 Signaling Pathway (AID 357); conditions: ME-180 AP-1-bla reporter, EGF-induced, beta-lactamase ratio, 5 h; at 7.69 µM (top of the series) unless noted;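 note: ME-180 reporter cells stimulated with EGF at its EC50 level; % is set by controls: 0 for no effect and ±100 for the full control effect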
In short: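 Beta-lactamase reporter under AP-1 response element, ME-180 background. Stimulus: EC50 EGF. Compound exposure 5 h, 37 °C. Detection: CCF4, 2.5 h RT, 460/530 nm. Values: AC50 from titration.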

[3] = molecular target: Cytochrome P450 1A2 (Homo sapiens) (UniProt P05177); test: p450-cyp1a2 (AID 410; calls by dose curve; note: potency is the fitted concentration of half-maximal effect;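 for activity change, negative = inhibition: -100% = full effect of reference inhibitor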); conditions: recombinant CYP1A2, luciferin-ME demethylation, luminescence; series mostly up to 11.4 µM
In short: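 20nM CYP1A2, 100uM Luciferin-ME (=Km), 100mM KPO4; cpd 10 min RT; +NADPH regen, 60 min RT; stop/detect 20 min; luminescence. Normalized to furafylline 57 uM = full inhibition.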

[4] = NFAT Signaling Pathway (AID 444); conditions: Jurkat NFAT-bla M1, carbachol, beta-lactamase ratio, 5 h; at 7.69 µM (top of the series) unless noted;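 note: carbachol stimulus at about its EC50 of 1 µM final; % is set by controls: 0 for no effect and ±100 for the full control effect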
In short: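 Jurkat cells with NFAT-driven β-lactamase reporter and co-expressed M1 receptor, stimulated with carbachol (final 1 uM, ~EC50), compound titration, 5 h at 37 °C. CCF4 loaded 1 h at RT; 460/530 nm ratio gave %activity and AC50.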

[5] = Stat Signaling Pathway (AID 446); conditions: ME-180 (cervical carcinoma) SIE beta-lactamase reporter, IL-6 stimulated, 5 h; at 7.69 µM (top of the series) unless noted;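 note: ME-180 cervical cancer cells given 40 pM IL-6 alongside compound; SIE-controlled beta-lactamase reporter measured as 460/530 nm FRET emission ratio; % is set by controls: 0 for no effect and ±100 for the full control effect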
In short: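 Normalization used AC90 stimulation (300 pM IL-6) and AC90 inhibition (125 nM pan-JAK inhibitor at 40 pM IL-6). The underlying signal is SIE-driven beta-lactamase in ME-180 cells after 5 h IL-6 exposure with compound.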

[6] = molecular target: Glucocorticoid receptor (Homo sapiens) (UniProt P04150); test: GR-GFP Redistribution (AID 450;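 active = compounds whose dose series gives a full or clear partial fitted curve of increased nuclear translocation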; note: potency is the fitted concentration of half-maximal effect); conditions: U2OS GR-GFP nuclear translocation, laser cytometry, 2 h
[7] = molecular target: Glucocorticoid receptor (Homo sapiens) (UniProt P04150); test: GR-EFC Redistribution (AID 451; calls by dose curve; note: potency is the fitted concentration of half-maximal effect); conditions: CHO-K1 GR-EFC translocation, beta-gal luminescence, 2 h
In short: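 CHO-K1 cells expressing nuclear EA and GR-ED fragments of b-gal; compounds titrated up to 46 uM final, 2 h at 37 C. GR nuclear translocation read as complemented b-gal luminescence after 1 h RT detection.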

[8] = molecular target: Mitogen-activated protein kinase 10 (Mus musculus) (UniProt Q61831); test: JNK3 AlphaScreen Assay (AID 530); conditions: JNK3 lysate, c-Jun phosphorylation; series mostly up to 11.4 µM;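 note: kinase came from lysate of stimulated human HepG2 cells; signal reports phosphorylation of biotinylated GST-cJun 1-79 at Ser73 with 10 µM ATP; % is set by controls: 0 for no effect and ±100 for the full control effect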
In short: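 HepG2 lysate (IL-1b/TNFa pre-activated) + biotin-GST-cJun 1-79 + anti-pSer73 cJun; cpd titration, 15 min RT; ATP 10 uM start; Tris pH 7.6, MgCl2, DTT, vanadate; beads in EDTA buffer; AlphaScreen.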

[9] = molecular target: 3',5'-cyclic-AMP phosphodiesterase 4B (Homo sapiens) (UniProt Q07343); test: qHTS Assay for Inhibitors of PDE-IV (AID 607; active = well fitted activation curve with a large enough effect in the main read-out, with a control signal flat, not every such curve was filed as active; note: % of control where 0% means no effect); conditions: HEK293 ACTOne CNG channel cells, membrane potential fluorescence; series mostly up to 22.9 µM
In short: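 HEK293 ACTOne cells with CNG channel (1000/well), endogenous PDE4; membrane potential dye, compounds up to 22.9 uM final. Fluorescence Ex 535/Em 590; RO 20-1724 (100 uM final) as reference.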

[10] = molecular target: Cytochrome P450 2C9 (Homo sapiens) (UniProt P11712); test: qHTS Assay for Inhibitors and Substrates of Cytochrome P450 2C9 (AID 883; active = well fitted curve in the direction sought with a large enough effect; an effect the other way counts as inactive or inconclusive; note: nearly all actives have a fitted effect of over 60% in size; note: potency is the fitted concentration of half-maximal effect); conditions: recombinant CYP2C9, luciferin-H luminescence, 60 min; series mostly up to 11.4 µM
In short: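 Human CYP2C9 (10nM) with Luciferin-H at 100uM (its KM) in 25mM KPO4; compound preincubated 10 min at 37C, then NADPH regeneration for 60 min at 37C. Luciferin read by luminescence after detection reagent; normalized to 57uM sulphaphenazole as full inhibition.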

[11] = molecular target: Cytochrome P450 3A4 (Homo sapiens) (UniProt P08684); test: qHTS Assay for Inhibitors and Substrates of Cytochrome P450 3A4 (AID 884; active = well fitted curve in the direction sought with a large enough effect; an effect the other way counts as inactive or inconclusive; note: potency is the fitted concentration of half-maximal effect; nearly all actives have a fitted effect of over 50% in size); conditions: recombinant CYP3A4, Luciferin-PPXE luminescence; series mostly up to 57.1 µM
In short: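 Luminescent readout of luciferin produced by CYP3A4 (20 nM) dealkylation of Luciferin-PPXE, 25 uM (its KM). NADPH-driven reaction ran 60 min at RT after 10 min compound preincubation; data scaled to 57 uM ketoconazole as 100% inhibition.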

[12] = molecular target: Cytochrome P450 3A4 (Homo sapiens) (UniProt P08684); test: qHTS Assay for Activators of Cytochrome P450 3A4 (AID 885; active = well fitted curve in the direction sought with a large enough effect; an effect the other way counts as inactive or inconclusive; note: nearly all actives have a fitted effect of over 65% in size); conditions: recombinant CYP3A4, Luciferin-PPXE luminescence, 60 min; series mostly up to 11.4 µM
In short: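 Human CYP3A4 dealkylates Luciferin-PPXE to luciferin, which luciferase detection converts to light. Substrate was at its KM (25uM), buffer 200mM KPO4, reaction 60 min at RT.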

[13] = molecular target: Cytochrome P450 2C19 (Homo sapiens) (UniProt P33261); test: qHTS Assay for Inhibitors and Substrates of Cytochrome P450 2C19 (AID 899; active = well fitted curve in the direction sought with a large enough effect; an effect the other way counts as inactive or inconclusive; note: potency is the fitted concentration of half-maximal effect; nearly all actives have a fitted effect of over 60% in size); conditions: recombinant CYP2C19, luciferin-H EGE luminescence; series mostly up to 11.4 µM
In short: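 5 nM human CYP2C19 with 10uM Luciferin-H EGE (at KM) in 50mM KPO4, compound preincubated 10 min at 37C, then NADPH regeneration for 60 min at 37C. Luciferin read by luminescence after detection reagent; normalized to 57uM ketoconazole as full inhibition.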

Sequence of Lysosomal acid glucosylceramidase (Homo sapiens) (P04062 whole entry, looked up): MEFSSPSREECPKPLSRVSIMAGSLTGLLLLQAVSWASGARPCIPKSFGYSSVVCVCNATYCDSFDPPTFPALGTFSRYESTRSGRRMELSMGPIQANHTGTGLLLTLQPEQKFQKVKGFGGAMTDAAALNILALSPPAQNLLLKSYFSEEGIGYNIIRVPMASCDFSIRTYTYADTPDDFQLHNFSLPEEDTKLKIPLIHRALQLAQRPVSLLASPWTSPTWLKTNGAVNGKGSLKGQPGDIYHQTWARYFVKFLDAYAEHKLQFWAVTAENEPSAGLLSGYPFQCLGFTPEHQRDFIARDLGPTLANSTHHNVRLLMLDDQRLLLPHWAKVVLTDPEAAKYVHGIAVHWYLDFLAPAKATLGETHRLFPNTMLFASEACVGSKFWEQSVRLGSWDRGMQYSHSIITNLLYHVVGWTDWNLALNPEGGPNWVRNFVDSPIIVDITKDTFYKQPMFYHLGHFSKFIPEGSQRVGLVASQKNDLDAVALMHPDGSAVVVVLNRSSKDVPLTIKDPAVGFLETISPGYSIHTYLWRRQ
Sequence of 3',5'-cyclic-AMP phosphodiesterase 4B (Homo sapiens) (Q07343 whole entry, looked up): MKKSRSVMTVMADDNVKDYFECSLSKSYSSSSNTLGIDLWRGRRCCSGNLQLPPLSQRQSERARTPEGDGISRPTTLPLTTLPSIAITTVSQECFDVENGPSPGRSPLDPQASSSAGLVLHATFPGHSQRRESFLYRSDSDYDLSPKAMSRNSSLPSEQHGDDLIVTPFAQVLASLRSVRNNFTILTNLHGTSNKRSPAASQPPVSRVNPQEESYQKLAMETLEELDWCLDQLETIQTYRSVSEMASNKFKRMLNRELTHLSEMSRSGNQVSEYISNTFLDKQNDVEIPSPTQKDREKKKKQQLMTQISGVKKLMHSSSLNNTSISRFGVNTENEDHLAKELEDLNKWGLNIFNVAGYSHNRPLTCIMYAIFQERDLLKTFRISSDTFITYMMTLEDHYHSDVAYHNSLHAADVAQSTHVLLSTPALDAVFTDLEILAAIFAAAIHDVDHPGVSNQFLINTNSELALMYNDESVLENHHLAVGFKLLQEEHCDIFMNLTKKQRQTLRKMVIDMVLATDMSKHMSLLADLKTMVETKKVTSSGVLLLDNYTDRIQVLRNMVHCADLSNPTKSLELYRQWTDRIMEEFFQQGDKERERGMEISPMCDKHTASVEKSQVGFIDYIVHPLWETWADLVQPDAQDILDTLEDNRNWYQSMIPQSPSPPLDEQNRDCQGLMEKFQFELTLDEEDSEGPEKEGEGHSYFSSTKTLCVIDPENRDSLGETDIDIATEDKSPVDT
Sequence of Glucocorticoid receptor (Homo sapiens) (P04150 whole entry, looked up, the tested form may be a part): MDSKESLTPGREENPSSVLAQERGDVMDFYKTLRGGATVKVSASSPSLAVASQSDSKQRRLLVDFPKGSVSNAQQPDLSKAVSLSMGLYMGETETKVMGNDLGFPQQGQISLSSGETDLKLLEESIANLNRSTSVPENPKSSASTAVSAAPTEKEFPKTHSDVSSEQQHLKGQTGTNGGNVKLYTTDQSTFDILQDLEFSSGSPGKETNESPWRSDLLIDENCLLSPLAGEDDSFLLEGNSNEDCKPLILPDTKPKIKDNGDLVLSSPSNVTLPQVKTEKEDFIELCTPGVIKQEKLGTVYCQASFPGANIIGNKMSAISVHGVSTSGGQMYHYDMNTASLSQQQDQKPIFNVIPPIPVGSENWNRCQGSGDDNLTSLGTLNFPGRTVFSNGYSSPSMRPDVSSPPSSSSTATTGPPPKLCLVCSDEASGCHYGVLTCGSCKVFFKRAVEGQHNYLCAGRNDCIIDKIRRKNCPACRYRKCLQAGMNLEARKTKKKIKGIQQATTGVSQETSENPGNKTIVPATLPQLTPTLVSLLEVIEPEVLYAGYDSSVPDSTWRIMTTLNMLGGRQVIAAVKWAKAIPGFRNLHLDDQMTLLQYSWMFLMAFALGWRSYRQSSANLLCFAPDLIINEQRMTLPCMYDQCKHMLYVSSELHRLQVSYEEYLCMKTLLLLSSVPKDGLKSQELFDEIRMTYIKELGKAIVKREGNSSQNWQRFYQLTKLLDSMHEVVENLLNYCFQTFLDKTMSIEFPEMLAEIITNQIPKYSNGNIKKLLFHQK
Sequence of Cytochrome P450 1A2 (Homo sapiens) (P05177 whole entry, looked up): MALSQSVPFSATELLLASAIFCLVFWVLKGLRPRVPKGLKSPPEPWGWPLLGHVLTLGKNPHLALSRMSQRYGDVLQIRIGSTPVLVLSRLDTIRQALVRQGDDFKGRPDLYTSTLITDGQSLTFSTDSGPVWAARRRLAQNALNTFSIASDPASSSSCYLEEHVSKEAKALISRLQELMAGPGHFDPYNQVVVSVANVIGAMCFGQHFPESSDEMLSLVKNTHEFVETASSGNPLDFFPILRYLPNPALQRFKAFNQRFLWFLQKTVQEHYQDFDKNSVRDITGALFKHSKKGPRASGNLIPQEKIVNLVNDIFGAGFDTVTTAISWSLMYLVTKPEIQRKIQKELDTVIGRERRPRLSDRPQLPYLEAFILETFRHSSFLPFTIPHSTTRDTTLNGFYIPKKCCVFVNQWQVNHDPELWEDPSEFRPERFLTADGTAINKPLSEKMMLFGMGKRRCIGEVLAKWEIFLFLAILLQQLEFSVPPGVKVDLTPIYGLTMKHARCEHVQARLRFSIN
Sequence of Cytochrome P450 2C9 (Homo sapiens) (P11712 whole entry, looked up): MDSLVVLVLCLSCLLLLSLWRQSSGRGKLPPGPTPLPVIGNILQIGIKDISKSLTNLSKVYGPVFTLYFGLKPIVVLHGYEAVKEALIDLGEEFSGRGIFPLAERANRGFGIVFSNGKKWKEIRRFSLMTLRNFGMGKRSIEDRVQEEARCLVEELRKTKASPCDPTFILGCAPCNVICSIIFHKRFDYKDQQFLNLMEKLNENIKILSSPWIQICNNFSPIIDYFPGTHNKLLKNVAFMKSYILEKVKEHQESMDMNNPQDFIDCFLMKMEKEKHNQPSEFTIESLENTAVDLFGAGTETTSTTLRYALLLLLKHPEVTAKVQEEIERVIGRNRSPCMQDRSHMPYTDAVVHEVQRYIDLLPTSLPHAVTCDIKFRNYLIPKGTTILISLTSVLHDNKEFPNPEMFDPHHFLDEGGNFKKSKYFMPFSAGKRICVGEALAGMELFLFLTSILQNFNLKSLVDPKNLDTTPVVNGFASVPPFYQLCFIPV
Sequence of Cytochrome P450 3A4 (Homo sapiens) (P08684 whole entry, looked up): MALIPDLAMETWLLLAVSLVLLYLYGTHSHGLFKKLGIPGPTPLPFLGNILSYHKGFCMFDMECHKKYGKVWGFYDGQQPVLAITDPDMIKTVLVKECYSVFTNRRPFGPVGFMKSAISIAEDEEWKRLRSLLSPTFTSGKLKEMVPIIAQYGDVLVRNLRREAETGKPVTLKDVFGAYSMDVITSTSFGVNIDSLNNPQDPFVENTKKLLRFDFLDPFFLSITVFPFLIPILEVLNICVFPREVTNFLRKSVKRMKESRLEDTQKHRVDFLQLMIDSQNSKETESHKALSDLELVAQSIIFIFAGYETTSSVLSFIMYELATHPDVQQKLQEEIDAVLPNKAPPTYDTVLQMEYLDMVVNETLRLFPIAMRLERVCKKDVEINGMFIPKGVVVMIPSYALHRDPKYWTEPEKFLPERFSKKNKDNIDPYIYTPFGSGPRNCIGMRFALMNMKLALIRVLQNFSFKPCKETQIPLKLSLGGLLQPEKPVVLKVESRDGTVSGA
Sequence of Cytochrome P450 2C19 (Homo sapiens) (P33261 whole entry, looked up): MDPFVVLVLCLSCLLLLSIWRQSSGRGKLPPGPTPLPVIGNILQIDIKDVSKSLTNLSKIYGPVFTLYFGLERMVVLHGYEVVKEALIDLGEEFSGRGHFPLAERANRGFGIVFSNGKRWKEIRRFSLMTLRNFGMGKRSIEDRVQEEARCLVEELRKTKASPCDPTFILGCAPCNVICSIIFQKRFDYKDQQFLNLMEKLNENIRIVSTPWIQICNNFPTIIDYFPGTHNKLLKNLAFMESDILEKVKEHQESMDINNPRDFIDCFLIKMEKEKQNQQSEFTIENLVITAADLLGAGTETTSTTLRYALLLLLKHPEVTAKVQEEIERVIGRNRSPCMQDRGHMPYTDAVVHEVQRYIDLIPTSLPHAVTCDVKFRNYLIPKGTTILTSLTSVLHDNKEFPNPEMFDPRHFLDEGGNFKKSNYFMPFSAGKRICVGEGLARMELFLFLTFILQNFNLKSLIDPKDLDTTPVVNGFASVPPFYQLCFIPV

Row | Structure (SMILES) | Potency [1] | activity change, negative = inhibition [2] | Potency [3] | activity change, negative = inhibition [4] | activity, negative = inhibition [5] | Potency [6] | Potency [7] | Potency [8] | Potency [9] | Potency [10] | activity change, negative = inhibition [3] | Potency [11] | Potency [12] | Potency [13]
1 | NC(N)=NC(N)=Nc1ccccc1 (tested in a mixture with another compound) | > 11.4 µM | -4.98% | 3.16 µM (active) | 10.5% | 1.58% | > 46 µM | > 9.22 µM | inactive | inactive | – | – | – | – | –
2 | CC[C@@H](Nc1ncnc2nc[nH]c12)C(=O)O | > 11.4 µM | -11.2% | inactive | -4.99% | 0.774% | > 46 µM | > 9.22 µM | inactive | inactive | – | – | – | – | –
3 | CC(=O)C=NCC(=O)O | > 11.4 µM | -0.671% | inactive | 3.49% | -0.18% | > 46 µM | > 9.22 µM | inactive | inactive | – | – | – | – | –
4 | O=S(=O)(O)c1ccc(O)c2ncccc12.O=S(=O)(O)c1ccc(O)c2ncccc12.[Zn] | > 11.4 µM | 6.49% | 0.631 µM (active) | -15.3% | 7.8% | > 46 µM | > 9.22 µM | inactive | inactive | – | – | – | – | –
5 | O=C(O)c1cc(C(=O)O)nc(C(=O)O)c1 | > 11.4 µM | 7.15% | inactive | 0.674% | 3.63% | > 46 µM | > 9.22 µM | inactive | inactive | – | – | – | – | –
6 | O=C(O)[C@@H](Cc1c[nH]c2ccccc12)C(=O)NO | > 11.4 µM | -4.03% | inactive | 4.43% | 4.19% | > 46 µM | > 9.22 µM | inactive | inactive | – | – | – | – | –
7 | C[C@@H]1C[C@H](C)CN(S(=O)(=O)c2cc(Cl)c(Oc3ccc([N+](=O)[O-])cc3Cl)c(Cl)c2)C1 | > 11.4 µM | 16.4% | inactive | -22.6% | 20.1% | > 46 µM | > 9.22 µM | inactive | inactive | – | – | – | – | –
8 | N#C/C(=C\Nc1ccccn1)C(=O)C1CC1 | > 11.4 µM | 7.75% | 1.26 µM (active) | 5.1% | 1.86% | > 46 µM | > 9.22 µM | inactive | inactive | – | – | – | – | –
9 | Nc1nccc(Nc2ccc(S(N)(=O)=O)cc2)n1 | > 11.4 µM | 2.96% | inactive | -13.6% | -5% | > 46 µM | > 9.22 µM | inactive | inactive | – | – | – | – | –
10 | Cc1ccnc(NS(=O)(=O)c2ccc(N=[N+]=[N-])cc2)n1 | > 11.4 µM | -2.39% | inactive | 4.09% | 1.25% | > 46 µM | > 9.22 µM | inactive | inactive | – | – | – | – | –
11 | COc1cc(NCCC(=O)O)c2ncccc2c1 | > 11.4 µM | 2.4% | inactive | 2.69% | -1.17% | > 46 µM | > 9.22 µM | inactive | inactive | – | – | – | – | –
12 | Nc1ccn([C@H]2O[C@@H](COP(=O)(O)O)[C@@H](O)[C@H]2O)c(=O)n1 | > 11.4 µM | 5.49% | inactive | 12.4% | 4.03% | > 46 µM | > 9.22 µM | inactive | inactive | – | – | – | – | –
13 | Oc1ccc(Cc2nccc3cc(O)c(O)cc23)cc1O | > 11.4 µM | -6.37% | 5.01 µM (active) | 7.28% | -2.43% | > 46 µM | > 9.22 µM | inactive | inactive | inactive | – | – | – | –
14 | COc1ccc([C@@H](Nc2ncccn2)c2cc3c(cc2O)OCO3)cc1 | > 11.4 µM | -6.22% | – | 17.5% | -1.19% | > 46 µM | > 9.22 µM | inactive | inactive | 3.16 µM (active) | -14.3% [at 2.29 µM] | 2.51 µM (active) | inactive | 0.316 µM (active)
